tim10-1 inh: tim10-1 yeast growth inhibition; S. cerevisiae tim10-1 ts strain growth, BacTiter-Glo, 24 h; inhibition, % at 20 µM; actives 2.2% (n = 330,000); AID 463190;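 active means inhibition of at least 40%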;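 further: mutant grown at 25 °C; 0% = DMSO wells with yeast and 100% = wells holding no yeast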
PfHsp90 set2: growth inhibition of yeast expressing Plasmodium Hsp90. S. cerevisiae expressing PfHsp90, BacTiter-Glo ATP, 48 h; yeast lacking PDR1 and PDR3 efflux regulators. inhibition, % at 9.4 µM. actives 0.32% (n = 310,000);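 active means every replicate shows inhibition above about 80%, whatever the replicate mean, limit read from the data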;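 further: 0% = DMSO neutral controls and 100% = 20 µM radicicol positive controls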
NLRP3 yeast inh: blocks the NALP3 inflammasome reconstituted in yeast | Yeast reconstituted NLRP3/ASC/caspase-1, beta-gal luminescence, 24 h | inhibition, % at 10 µM | actives 0.39% (n = 330,000) | AID 2825;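 active means inhibition of 50% or more; inactive means inhibition below 50%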;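 further: plate controls were induced DMSO wells for no effect and uninduced yeast grown without galactose for full effect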
tim23-1 inh: growth inhibitors of tim23-1 mutant yeast; inhibition, % at 20 µM; S. cerevisiae tim23-1 growth, BacTiter-Glo luminescence, 24 h; AID 463212; actives 1.3% (n = 330,000);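 active means growth inhibition of the mutant yeast at or above 50%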;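 further: temperature-sensitive mutant grown at 25 °C; plate controls were DMSO-treated mutant yeast for no effect and medium wells lacking yeast for full effect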
NALP1 yeast inh: NALP1 inhibition. S. cerevisiae NALP1/ASC/caspase-1 growth, X-gal OD620, 72 h. inhibition, % at 10 µM. actives 0.61% (n = 280,000). AID 2071; in the data active means inhibition mostly above about 24%, no sharp cut-off; inactive means mostly below about 32%
TIM10 inh: growth inhibitors of TIM10 yeast strain | S. cerevisiae TIM10 strain growth, BacTiter-Glo luminescence, 24 h | actives 1.4% (n = 330,000) | inhibition, % at 10 µM;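 active means inhibition of 40% or more at the single tested concentration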;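 further: wild-type TIM10 isogenic control strain grown at permissive 25 °C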
tim10-1 confirm: confirmation of tim10-1 mutant yeast growth inhibitors; shares compounds with tim10-1 inh; S. cerevisiae tim10-1 ts strain growth, BacTiter-Glo, 24 h; inhibition, % at 20 µM; actives 56% (n = 7,400);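 active means inhibition of yeast growth at or above a set limit in either of two repeat tests at 20 µM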;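 further: tim10-1 mutant grown at permissive 25 °C to find synthetic lethal compounds; 0% = DMSO yeast wells and 100% = medium wells without yeast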
TIM10 conf: confirmation of TIM10 yeast growth inhibitors | inhibition, % at 10 µM | shares compounds with TIM10 inh | S. cerevisiae tim10 strain growth, BacTiter-Glo luminescence, 24 h | actives 63% (n = 4,600);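 active means inhibition of yeast growth at or above a set limit in either of two replicates at 10 µM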;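 further: this counterscreen used the strain with wild-type TIM10; 0% = yeast with DMSO and 100% = medium wells lacking yeast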
Starred values were filed as active, the others as inactive; / = not tested or not shown. This is a sample that favours compounds with a hit; in the whole collection about 4.1% have one here.

SMILES	tim10-1 inh	PfHsp90 set2	NLRP3 yeast inh	tim23-1 inh	NALP1 yeast inh	TIM10 inh	tim10-1 confirm	TIM10 conf
O=C(NC1Cc2ccccc2C1)c1cc(COc2ccc(F)cc2Cl)on1	17	-4	1	6	-5	1	/	/
Cc1cccc(-n2cc(CN(C)Cc3nccn3C)c(-c3cccc(F)c3)n2)c1	43*	11	4	46	4	45*	24	44*
CCn1c(CC(=O)Nc2ccc(F)cc2)nnc1SCC(=O)Nc1nncs1	-12	9	7	-6	13	1	/	/
Cn1cccc1/C=C1\CC(C(C)(C)C)C/C(=C\c2cccn2C)C1=O (centres undefined)	45*	/	28	40	-3	41*	43*	42*
C=CC[C@@H](CC(=O)NCCO)C(=O)N[C@H](C)COC(=O)[C@@H](CC=C)Cc1ccc(F)cc1	-3	33	4	2	/	9	/	/
CN(C(=O)COC(=O)CSc1ccc([N+](=O)[O-])cc1)C1CCS(=O)(=O)C1 (centres undefined)	-13	15	18	-11	/	-6	/	/
Cn1c(SCC(=O)Nc2ccccc2Oc2ccccc2)nnc1C1CC1	15	0	16	17	/	5	/	/
CCCC(=O)NC(=S)Nc1cccc(Cl)c1N1CCCCC1	44*	23	-30	42	/	50*	28	36*
O=C(CCc1ccco1)CCc1ccco1	/	3	/	/	/	/	/	/
COC(=O)c1ccc(Cn2nnc3c(=O)[nH]c(C4CCCN(S(=O)(=O)c5cccc(Cl)c5)C4)nc32)cc1 (centres undefined)	-6	-24	0	-10	-9	-5	/	/
Oc1ccc(Br)cc1-c1cc(-c2ccccc2)n[nH]1	47*	-4	17	15	15	58*	22	-2
CC(C)c1ccc(NS(=O)(=O)c2ccc(Cl)nc2)cc1	4	-13	4	22	22	17	/	/
O=S(=O)(c1ccccc1)c1ccc(NCc2ccco2)cc1	43*	-53	-27	46	-5	42*	38*	39*
Cc1cccc(N=Nc2c(C)[nH]n(C(N)=S)c2=O)c1C	6	/	27	14	10	25	/	/
CCOc1ccc(N2C(=O)CC(NCC#N)C2=O)cc1 (centres undefined)	24	7	20	-7	21	-6	/	/
CCCCc1ccc(NC(=S)N2CCCC(C)C2)cc1 (centres undefined)	43*	12	22	36	17	45*	29	31*
COc1ccc(N2CCN(C(=O)c3ccc4c(c3)CC(c3ccccc3)OC4=O)CC2)cc1 (centres undefined)	18	-24	18	20	/	2	/	/
O=C(Nc1cccc(C(F)(F)F)c1)c1ccc(Cn2cc(Br)cn2)o1	43*	3	13	45	2	42*	35*	43*
O=C1C=CC(=O)N1CCNc1ncc(C(F)(F)F)cc1Cl	92*	101*	-46	47	55*	88*	94*	98*
O=C(COC(=O)c1ccco1)Nc1ccc(N2CCOCC2)cc1	10	2	-2	-5	/	0	/	/
O=C(NCCCc1ccncc1)C1CCC(=O)N(CCc2cccc(F)c2)C1 (centres undefined)	-4	-8	10	-4	20	10	/	/
CCOC(=O)C1=CNS(=O)(=O)NC1c1ccc(C)cc1 (centres undefined)	17	20	/	36	/	-4	/	/
Cc1ccc(NC2=C/C(=N\S(=O)(=O)c3cccs3)c3ccccc3C2=O)c(C)c1	74*	7	17	36	4	60*	49*	-5
O=C(/C=C/c1ccc(Cl)cc1Cl)c1ccc[nH]1	47*	-4	2	18	5	54*	39*	40*
Cc1ccc(C)c(NC(=S)N2CCN(c3ccccn3)CC2)c1	-1	1	3	14	-8	12	/	/
SMILES	tim10-1 inh	PfHsp90 set2	NLRP3 yeast inh	tim23-1 inh	NALP1 yeast inh	TIM10 inh	tim10-1 confirm	TIM10 conf
O=[N+]([O-])c1cnccc1Nc1ccc(F)cc1	9	1	15	11	6	-25	/	/
OCCN1CCN(C2Cc3cc(Cl)ccc3Sc3ccc(Cl)cc32)CC1 (centres undefined) (tested in a mixture with another compound)	48*	-21	25	20	27	43*	35*	1
CC(=O)NC12CC3CC(C1)CC(C(=O)Oc1ccc(N(C)S(=O)(=O)c4cc(C)ccc4C)cc1)(C3)C2	0	-1	11	-12	/	-5	/	/
O=C(Nc1ccc(N2CCN(C(=O)c3ccc(Cl)cc3)CC2)cc1)c1ccc(Br)o1	34	17	12	12	20	0	/	/
Cc1cc(C)cc(NC(=O)c2ccc([N+](=O)[O-])o2)c1	49*	-58	11	-24	14	83*	34*	82*
O=C1NN=C(c2ccccc2)CC1c1ccc(Cl)cc1Cl (centres undefined)	50*	-11	12	49	6	42*	38*	57*
CN(Cc1ccccc1)S(=O)(=O)c1ccc2c(c1)n(C)c(=O)c(=O)n2C	-9	4	11	-22	28	-9	/	/
CCN1CCN(c2cc3c(nn2)Oc2ccccc2N3C)CC1	44*	20	12	45	13	77*	57*	71*
CCOC(=O)c1ccc(N2C(=O)CC(SCC(=O)Nc3ccc(S(N)(=O)=O)cc3)C2=O)cc1 (centres undefined)	51*	17	23	22	31	41*	45*	47*
Cc1cccc(N2CCN(C(=O)c3ccc(N4CCCC4=O)cc3)CC2)c1C	45*	8	3	5	-4	42*	31*	16
Cc1ccccc1/C(N)=N/OC(=O)N1c2ccccc2Sc2ccccc21	72*	-6	43	30	9	74*	69*	81*
CCc1ccc(NC(=O)Cn2nc(C)n3cccc3c2=O)cc1	0	24	-6	-4	-1	1	/	/
CCN(CC)S(=O)(=O)c1ccc(C(=O)Nc2cc(S(=O)(=O)N3CCOCC3)ccc2N2CCN(C)CC2)cc1	/	3	/	/	/	/	/	/
CC1CCC2C(C1)c1sc(=O)[nH]c1SC2(C)C (centres undefined)	51*	-187	-23	24	37	41*	41*	41*
CCN(c1ccccc1)S(=O)(=O)c1ccc(C(=O)N(CCCN(C)C)c2nc3cc4c(cc3s2)OCO4)cc1	64*	-15	26	44	15	52*	60*	46*
CCOC(=O)N1CCN(C(=O)c2sc3nc(-c4ccc(F)cc4)cn3c2C)CC1	56*	-16	15	21	-2	43*	38*	40*
